Shiga inhibitor: A qHTS for Small Molecule Inhibitors of Shiga Toxin | Vero cells, Shiga toxin protein synthesis inhibition reporter | inhibition, % at 38.7 µM | 290,000 tested, 9.2% active; in the data active = inhibition mostly above about 28%, no sharp cut-off; inactive = mostly below about 43%; note: 0% is about no effect
LmPK inh: qHTS Assay for Inhibitors of Leishmania Mexicana Pyruvate Kinase (LmPK). Potency, µM (top dose mostly 57.5 µM), for the others: at the top dose activity change, negative = inhibition, most hits filed as inhibitors. purified LmPK, Kinase-Glo ATP luminescence, 1 h. Q27686. AID 1721, 2009. 290,000 tested, 0.37% active; note: potency is the fitted concentration of half-maximal effect; % is set by controls: 0 for no effect and ±100 for the full control effect
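Screened at intermediate enzyme activity to detect both inhibitors and activators: LmPK at 0.1 nM, with a 0.5 nM enzyme column as activation reference. PEP 0.5 mM, ADP 0.1 mM; ATP detected by luminescence after 1 h.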
Cycloheximide cs: Cycloheximide Counterscreen for Small Molecule Inhibitors of Shiga Toxin. cell reporter, cycloheximide protein synthesis inhibition counterscreen. max response, %. 300,000 tested, 12% active. AID 2314, 2010; in the data active = max response mostly above about 13%, no sharp cut-off; inactive = mostly below about 14%; note: read at 38.3 µM for the half of the compounds with a filed dose; 0% is about no effect
Tb PYK inh: qHTS of Trypanosoma Brucei Inhibitors; pyruvate kinase (Trypanosoma brucei), Q57TT1; TbPYK enzyme, Kinase-Glo Plus ATP luminescence, 45 min; Potency, µM (titrated, usually from 76.8 µM), inactives show top-dose activity, negative = inhibition, usual class: inhibitors; 410,000 tested, 0.12% active; AID 624173, 2012; note: potency is the fitted concentration of half-maximal effect; % is set by controls: 0 for no effect and ±100 for the full control effect; nearly all actives have a fitted effect of over 50% in size
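TbPYK + substrate in 50 mM TEA pH 7.2, 100 mM KCl, 10 mM MgCl2, 0.05% BSA, 0.01% Tween-20; cpd pinned; ADP 130 uM final; 45 min RT; Kinase-Glo Plus 10 min; luminescence endpoint.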
FBPA Giardia inh: qHTS Assay for Inhibitors of Fructose-1,6-bisphosphate Aldolase from Giardia Lamblia. purified Giardia FBPA. Potency, µM (doses to about 59.6 µM), for inactives: at the highest dose activity, negative = inhibition, usual class: inhibitors. 290,000 tested, 0.71% active. A8B2U2. AID 2451, 2010; note: potency is the fitted concentration of half-maximal effect; % is set by controls: 0 for no effect and ±100 for the full control effect; nearly all actives have a fitted effect of over 55% in size
Target sequence (A8B2U2 whole entry, looked up): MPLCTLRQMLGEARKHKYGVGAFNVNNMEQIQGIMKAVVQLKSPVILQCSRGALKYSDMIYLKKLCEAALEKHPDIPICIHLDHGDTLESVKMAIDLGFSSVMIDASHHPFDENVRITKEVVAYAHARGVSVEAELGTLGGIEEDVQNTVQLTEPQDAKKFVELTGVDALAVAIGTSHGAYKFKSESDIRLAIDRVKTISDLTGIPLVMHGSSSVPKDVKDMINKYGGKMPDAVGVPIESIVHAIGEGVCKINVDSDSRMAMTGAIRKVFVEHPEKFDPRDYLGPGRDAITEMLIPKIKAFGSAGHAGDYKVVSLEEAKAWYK
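Giardia FBPA (40 nM reagent) was preincubated 10 min at RT with compound (up to 57.5 uM final), then substrate plus GAPDH/TPI/NAD/arsenate coupling system with diaphorase/resazurin was added; resorufin fluorescence (525/598 nm) was read after 20 min.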
RE007 growth inh: qHTS Assay for Inhibitors of the HIV-1 protein Vpr. S. pombe RE007 Vpr strain, BacTiter-Glo ATP luminescence, 24 h. Potency, µM (top dose mostly 92.2 µM), for inactives: at the highest dose activity change, negative = less growth, usual class: inhibitors. 360,000 tested, 0.21% active; active = well fitted falling curve with a large enough effect; inconclusive = small, poorly fitted or top-dose-only effect; inactive = no such curve, though single readings can be large or run the other way; note: potency is the fitted concentration of half-maximal effect; % is set by controls: 0 for no effect and ±100 for the full control effect; nearly all actives have a fitted effect of over 50% in size
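Fission yeast strain RE007, carrying one chromosomally integrated HIV-1 vpr copy, was seeded at OD 0.01 in PMG+AL medium with 23 nL pinned compound. After 24 h at 30 °C and 99% humidity, viability was read by BacTiter-Glo luminescence.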
* marks the source's active call; other numbers are inactive results; ? = inconclusive; / = not tested or not shown; + = active, no number; ! = a repeat was not active; [ ] = dose if it differs, or a comment. This excerpt belongs to a sample that is enriched for hits. Unless noted, calls come from the whole dose curve; as a rule, active = well fitted curve in the direction sought with a large enough effect; inconclusive = small, poorly fitted or top-dose-only effect, or another doubt; inactive = no such curve, though single readings can be large; an effect the other way counts as inactive or inconclusive.

SMILES | Shiga inhibitor | LmPK inh | Cycloheximide cs | Tb PYK inh | FBPA Giardia inh | RE007 growth inh
O=C(O)C1=C(CSc2nnnn2CS(=O)(=O)O)CS[C@@H]2[C@H](NC(=O)[C@H](O)c3ccccc3)C(=O)N12 | / | / | / | -7.2% | / | /
O=C(Cn1cc(S(=O)(=O)Cc2ccc(F)cc2)c2ccccc21)NCCc1ccccc1 | / | / | / | 2.1%[15.4 µM] | / | /
COc1ccccc1C/C(N)=N/OC(=O)c1ccco1 | 55.9* | -0.8% | 19.3* | -2.7% | -0.1% | 6.3%
Cc1ccccc1C(=O)Nc1c(C)nc(Nc2ccccc2)nc1Nc1ccccc1 | / | / | / | -1.4% | / | /
CN(N)C(=S)Nc1ccc(F)cc1 | -5.8 | 0.0% | 12.0 | 1.2% | -10.8% | -7.2%
N#Cc1c(NC(=O)C2CCCO2)sc2c1CCCCCC2 (configuration not stated) | 83.9* | 0.4% | 39.0* | 5.8% | 0.9% | -1.2%
COc1ccc(NC(=O)c2sccc2C)c([N+](=O)[O-])c1 | 86.7 | -9.1% | 32.1* | -2.5% | -9.3% | -3.9%
CC(=O)c1ccc2noc(-c3ccc(Cl)cc3)c2c1 | 14.7 | 8.0% | -3.1 | -2.2% | 1.5% | 3.3%
CNc1cc([N+](=O)[O-])ccc1N/C=C/C(=O)c1ccc2c(c1)OCO2 | 123.8* | 5.4% | 75.9* | -1.9% | 1.4% | 8.1%
CC(=O)/C(N=Nc1ccc(C(=O)O)cc1[N+](=O)[O-])=C(\C)O | -2.2 | 25.1µM* | -1.7 | -15.8% | -11.0% | -24.4%
COc1ccc2nc(NC3=NCCN3)sc2c1 | 28.1* | -15.8% | 55.2* | -9.9% | -0.6% | -20.1%
COc1ccc(-c2noc(CNC(=O)CCCN3C(=O)[C@H]4CC=CC[C@H]4C3=O)n2)cc1 | 15.1 | 1.0% | 18.1* | 2.8% | 15.4% | -0.5%
Cc1ccc(S(=O)(=O)N2CCN(C(=O)c3ccc(-n4cncn4)c([N+](=O)[O-])c3)CC2)c(C)c1 | / | / | / | 5.9% | / | 8.6%
CCc1cc2c(=O)[nH]c(-c3ccncc3)nc2s1 | -8.7 | -5.3% | 3.3 | -20.5% | -7.2% | 2.3%
O=C(Nc1cc(-c2nc3ccccc3s2)ccc1Cl)c1ccc2c(c1)OCO2 | 51.6* | -2.7% | 27.3* | 0.0% | / | 14.0%
COc1ccc(NC(=O)Nc2ccc(F)cc2F)cc1 | 67.7* | ? | 38.0* | 0.3% | 3.0% | -8.8%
Cc1cc(/C=C(/C#N)c2cccc(Cl)c2)c(C)n1C | 16.0 | -6.7% | 19.2* | 3.8% | 0.5% | -7.6%
COc1ccc(NC(=O)c2ccc3ccccc3n2)cc1S(=O)(=O)N1CCCCC1 | 44.2 | 2.6% | 37.7* | -3.4% | -6.6% | -2.9%
O=C(Oc1ccccc1C(=O)Nc1ccccc1)c1ccccc1Br | 33.1* | -0.2% | 32.1* | -2.3% | -7.7% | -2.2%
Brc1ccc(-c2cn3c(n2)SCC3)cc1 | 100.5* | -0.2% | 35.2* | -3.4% | -2.7% | -4.2%
CSc1nnc(-c2sc3cc(Cl)ccc3c2Cl)n1C | -7.0 | -12.7% | -0.4 | 2.4% | -0.1% | 10.1%
CC(C)c1cccc(-c2csc(C(O)c3cccc(Cl)c3)n2)c1 (configuration not stated) | / | / | / | 2.5% | / | ?
O=C(Nc1ccccc1)N1CCCC2(CCN(C(=O)c3cc(C(F)(F)F)cc(C(F)(F)F)c3)CC2)C1 | / | / | / | 0.4% | -3.2% | /
COCc1ccc(C(=O)N2CCCC(N3CCN(c4ccc(F)cc4)CC3)C2)o1 (configuration not stated) | -32.6 | -7.9% | 12.2 | -10.8% | / | -11.8%
COc1ccc(/C=N/NC(=S)Nc2ccccc2)cc1COc1ccc(F)cc1F | 16.6 | -3.0% | 1.7 | 4.1% | 8.2% | 4.5%
SMILES | Shiga inhibitor | LmPK inh | Cycloheximide cs | Tb PYK inh | FBPA Giardia inh | RE007 growth inh
Cc1cccc(N2CCN(C(=O)CN3CCSc4ccccc43)CC2C)c1 (configuration not stated) | / | / | / | -8.5% | / | /
Cc1ccc(NC(=O)c2ccc(F)c(S(=O)(=O)NCCc3ccccc3)c2)cc1F | / | / | / | 1.5% | / | /
CCOC(=O)c1ccc(N2CCN(c3cc(Cl)ccc3C)CC2)c(NC(=O)Nc2cccc(OC)c2)c1 | / | / | / | 3.0% | / | /
CCOc1ccc2nc(NC(=O)CN3C(=O)C4CCCCC4C3=O)sc2c1 (configuration not stated) | / | / | / | 8.1% | / | 3.1%
CCOc1ccc(N(CC(=O)NCc2ccc(OC)cc2)S(C)(=O)=O)cc1 | 55.6* | -14.9% | 33.6* | 1.6% | -0.8% | 4.7%
Cn1ccnc1SCC(=O)Nc1ccc(Cl)cn1 | 31.0 | 3.3% | 23.4* | -7.9% | -5.1% | 7.7%
O=C1C(NS(=O)(=O)c2ccc(Br)cc2)=C(N2CCCCC2)C(=O)c2ccccc21 | -3.7 | -6.0% | -1.7 | -8.1% | ? | -25.5%
Cc1ccc(NC(=O)N2CCCc3ccccc32)cc1C | 53.2* | -1.4% | 38.6* | 1.2% | -2.8% | -20.1%
CCOC(=O)C1(CC2CCCCO2)CCN(Cc2cc(F)ccc2-n2cccn2)CC1 (configuration not stated) | 72.0 | -3.7% | 26.7* | 1.7% | -16.5% | 2.9%
O=[N+]([O-])c1cccnc1Oc1ccc(OCc2ccccc2)cc1 | 61.1* | -2.0% | 62.8* | -3.0% | 4.1% | 5.3%
COc1ccccc1NC(=O)CSc1nc(-c2cccc(Cl)c2)nc2c1Cc1c(CO)cnc(C)c1O2 | / | / | / | 1.0% | / | /
COc1ccccc1OCc1ccc(C(=O)Nc2ccccc2F)cc1 | 47.3* | -5.8% | 6.7* | -6.8% | -0.4% | -5.4%
CCOc1ccc(N=c2scc(-c3ccc(OC)cc3)n2CCO)cc1 | 53.8 | 1.1% | 16.1* | 0.2% | -5.2% | 3.0%
COC(=O)CSc1nc(C)cc(N2CCOCC2)n1 | 52.6* | 1.3% | 26.7 | 1.8% | 0.2% | -17.5%
COc1ccc(CCN(C)Cc2ccc(C(=O)Nc3ccccc3)cc2)cc1OC | -24.5 | -8.5% | 15.7 | -2.9% | / | 3.0%
Cc1ccc(-c2cn3cccnc3n2)cc1NC(=O)c1cccs1 | 11.0 | -1.4% | 16.4 | -6.9% | 1.8% | -12.7%
Cc1occc1-c1n[nH]c(=S)n1-c1ccccc1 | 2.7 | ? | -3.5 | 17.8µM* | -8.4% | -1.4%
CN1C(=O)C2(c3ccccc31)N(c1ccc(Br)cc1)C(=O)CS2(=O)=O (configuration not stated) | / | / | / | -1.7% | / | /
CCN(C(=O)CCN1C(=O)S/C(=C\c2ccccc2)C1=O)C1CCS(=O)(=O)C1 (configuration not stated) | 11.7 | -1.8% | -6.9 | 9.5% | -2.7% | -1.4%
O=c1c2ccc([N+](=O)[O-])c3cccc(c32)c2nc3ccccc3n12 | 13.3 | -1.6% | -1.3 | / | / | /
O=C(CSc1nc2ccccc2o1)Nc1ccc(N2CCOCC2)cc1 | 62.4* | 2.6% | 46.8* | -1.3% | 0.1% | 17.0%
